Results as given in the supplement of paper PMC11482750.
± gives the standard deviation of the averaged measurements.

compound: CCC1CCC(=O)O1 [γ-hexalactone]; test: control-subtracted net OSN firing rate; higher = stronger neuronal activation; conditions: odorant dilution (vol/vol): 1/100
Method: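 Single sensillum recordings from olfactory sensory neurons. The neurons sit in the maxillary palp or antennal sensilla of D. melanogaster (wild type, mutants, or at1 empty-neuron lines expressing Or42a homologs or the A181D S307P mutant) and of four Scaptomyza species. Each odorant was given as a 1 s pulse from 20 µl loaded on filter paper at 1:100 vol/vol, diluted in mineral oil (γ-hexalactone in DMSO). Spikes were counted in a 0.5 s window starting 0.2 s after onset, background was subtracted, the count was doubled, and the mean solvent-control response was subtracted.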

Row | Target | control-subtracted net OSN firing rate
1 | Canton-S at4a | -3 ± 3.5 spikes/s
2 | Canton-S pb1b | -7.71 ± 12 spikes/s
3 | Canton-S ab9b | -2.67 ± 12 spikes/s
4 | Canton-S ab7b | -2 ± 3.3 spikes/s
5 | Or67dGal4, UAS-Sfla Or42a3 at1 | 38.3 ± 15 spikes/s
6 | Canton-S ab8b | 10 ± 5.8 spikes/s
7 | Canton-S ab1b | 2.5 ± 8.5 spikes/s
8 | Canton-S pb1a | 167 ± 28 spikes/s
